From PubChem BioAssay
JMJD2A Tudor = qHTS Assay for Inhibitors of JMJD2A-Tudor Domain; Lysine-specific demethylase 4A (Homo sapiens), O75164; AlphaScreen JMJD2A-Tudor / H3K4me3 peptide binding; Potency, µM (top dose mostly 114 µM), for inactives: at the highest dose activity change, negative = inhibition, hits mostly inhibitors; 390,000 compounds, 4.4% hits; AID 504339, 2011; also: potency is read from the fitted curve at half-maximal effect; % is scaled to controls: 0 for no effect and ±100 for the full control effect; nearly all actives have a fitted effect of over 50% in size
HP1b binding inh = HTS for Inhibitors of HP1-beta Chromodomain Interactions with Methylated Histone Tails; AlphaScreen HP1-beta / biotin-H3K9me3 peptide binding; Potency, µM (titrated, usually from 114 µM), for the others: at the highest dose activity change, negative = inhibition, hits mostly inhibitors; 390,000 compounds, 0.56% hits; also: potency is read from the fitted curve at half-maximal effect; nearly all actives have a fitted effect of over 70% in size
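Compound inhibition of the preformed complex between 50 nM HP1-beta and 50 nM biotinylated H3K9me3 peptide was read by AlphaScreen. Buffer was PBS pH 7.4 with 0.01% Tween-20. Incubations ran 30 min at room temperature, with 10 ug/mL donor/acceptor beads.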
PLK1 PBD block = qHTS for Inhibitors of PLK1-PDB (polo-like kinase 1 - polo-box domain): Primary Screen; Serine/threonine-protein kinase PLK1 (Homo sapiens), P53350; Plk1 PBD binding of FITC phosphopeptide, fluorescence polarization; Potency, µM, for inactives: max response, negative = inhibition, usual class: inhibitors; 360,000 compounds, 2.8% hits; AID 720504, 2013; also: potency is read from the fitted curve at half-maximal effect; series mostly up to about 57 µM; % is scaled to controls: 0 for no effect and ±100 for the full control effect; nearly all actives have a fitted effect of over 65% in size
BAZ2B inh = qHTS Assay for Inhibitors of BAZ2B; Bromodomain adjacent to zinc finger domain protein 2B (Homo sapiens), Q9UIF8; AlphaScreen BAZ2B-H3K14Ac peptide displacement; Potency, µM (titrated, usually from 114 µM), for the others: top-dose activity change, negative = inhibition, hits mostly inhibitors; 360,000 compounds, 4.4% hits; AID 504333, 2011; also: potency is read from the fitted curve at half-maximal effect; % is scaled to controls: 0 for no effect and ±100 for the full control effect; nearly all actives have a fitted effect of over 60% in size
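AlphaScreen displacement of biotin-H3(5-23)K14Ac peptide (50 nM final) from BAZ2B (50 nM final) in PBS pH 7.4, 0.01% Tween-20; complex preformed 30 min RT, then compounds (top 110 uM) 30 min RT, beads 20 min dark.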
PI5P4Ka inh = qHTS for Inhibitors of phosphatidylinositol 5-phosphate 4-kinase (PI5P4K); PI5P4Kalpha enzyme, ADP-Glo luminescence, 60 min; active compounds read low; max response, %; 330,000 compounds, 1.2% hits; AID 652105, 2013; Phosphatidylinositol 5-phosphate 4-kinase type-2 alpha (Homo sapiens), P48426; active = max response of -50% or lower; inconclusive = between -30% and -50%; inactive = -30% or higher; also: value at the top dose of about 77 µM; % is scaled to controls: 0 for no effect and ±100 for the full control effect
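PI5P4Kalpha ADP-Glo assay; 5 microM ATP final; 60 min RT reaction; HEPES pH 7.4/EGTA/CHAPS, 5% DMSO; controls lacking substrate or enzyme; luminescent end-point.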
KAT2A inh = qHTS Assay for Inhibitors of GCN5L2; GCN5L2 HAT assay, ThioGlo1 CoA-SH fluorescence; Potency, µM (series often up to 58.9 µM), without a hit: at the highest dose activity change, negative = inhibition, hits mostly inhibitors; 390,000 compounds, 0.21% hits; Histone acetyltransferase KAT2A (Homo sapiens), Q92830; also: potency is read from the fitted curve at half-maximal effect; % is scaled to controls: 0 for no effect and ±100 for the full control effect
Target sequence (Q92830 whole entry, looked up): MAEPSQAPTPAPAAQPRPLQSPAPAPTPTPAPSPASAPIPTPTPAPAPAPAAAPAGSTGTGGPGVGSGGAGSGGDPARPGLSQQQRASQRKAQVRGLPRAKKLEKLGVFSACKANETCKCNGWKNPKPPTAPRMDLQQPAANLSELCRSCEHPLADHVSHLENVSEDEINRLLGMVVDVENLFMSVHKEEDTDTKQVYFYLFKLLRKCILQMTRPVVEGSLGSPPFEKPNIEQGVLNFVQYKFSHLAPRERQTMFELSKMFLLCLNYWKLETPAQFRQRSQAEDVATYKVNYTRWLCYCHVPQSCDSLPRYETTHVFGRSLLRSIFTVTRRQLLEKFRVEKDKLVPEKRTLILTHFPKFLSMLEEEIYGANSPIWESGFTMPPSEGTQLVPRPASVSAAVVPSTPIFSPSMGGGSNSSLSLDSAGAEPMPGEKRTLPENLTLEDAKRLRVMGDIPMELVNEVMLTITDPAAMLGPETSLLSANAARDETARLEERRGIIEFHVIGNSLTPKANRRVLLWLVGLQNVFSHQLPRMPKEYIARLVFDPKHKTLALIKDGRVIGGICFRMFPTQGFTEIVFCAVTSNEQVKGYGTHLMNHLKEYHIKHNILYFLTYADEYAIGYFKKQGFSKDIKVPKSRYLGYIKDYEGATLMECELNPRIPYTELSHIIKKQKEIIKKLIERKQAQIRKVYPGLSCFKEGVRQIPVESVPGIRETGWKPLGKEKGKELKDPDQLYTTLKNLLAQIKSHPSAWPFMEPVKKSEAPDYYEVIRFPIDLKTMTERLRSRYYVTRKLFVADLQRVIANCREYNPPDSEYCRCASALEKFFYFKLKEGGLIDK
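GCN5L2 (20nM final) in 50mM HEPES, 0.1mM EDTA pH 7.5, 0.01% Tween-20 was preincubated 15 min at room temperature with compound, then given ThioGlo1 (50uM), H3(1-25) peptide (75uM) and acetyl-CoA (70uM); CoA-thiol fluorescence (Ex340/Em540) was read at 0 and 20 min.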
An asterisk follows results filed as active; ? = inconclusive; · = not tested or not shown; [ ] = remark or other dose. An excerpt weighted towards active compounds, which were near 7% of everything screened. Unless noted, calls follow the shape of the dose curve; as a rule, active = well fitted curve in the direction sought with a large enough effect; inconclusive = small, poorly fitted or top-dose-only effect, or another doubt; inactive = no such curve, though single readings can be large; an effect the other way counts as inactive or inconclusive.

SMILES | JMJD2A Tudor | HP1b binding inh | PLK1 PBD block | BAZ2B inh | PI5P4Ka inh | KAT2A inh
O=C(Oc1ccccc1)N(c1ccccc1)c1ccccc1 | -17% | -17% | -3% | 46% | 1 | -7%
COc1ccc(/C=C2\C(=O)NC(=O)N(Cc3ccccc3)C2=O)c(OC)c1OC | -14% | 17% | 12µM* | -16% | -29 | 6%
COc1cc(OC)c(OC)cc1/C=C1/C(=O)NC(=O)N(Cc2ccccc2)C1=O | -19% | 22% | ? | -18% | ? | -1%
Clc1ccc(N2CCN(Cc3ccccc3Cl)CC2)cc1 | 4.5µM* | ? | 2% | ? | · | -5%[0.501 µM]
COc1ccc(-n2c(-c3ccccc3[N+](=O)[O-])nc3ccccc3c2=O)cc1 | ? | -18% | 21µM* | ? | -14 | -6%
Cc1cccc(N=C2c3cc([N+](=O)[O-])ccc3-c3c2cc([N+](=O)[O-])cc3[N+](=O)[O-])c1 | 3.5µM* | 2.8µM* | -2% | · | 0 | ·
COc1ccccc1-n1c(-c2ccco2)n[nH]c1=S | 22µM* | 28% | -12% | -1% | -9 | -14%
Clc1ccc(CC[C@H](Cn2ccnc2)Sc2c(Cl)cccc2Cl)cc1 | · | · | · | · | · | -18%[21.4 µM]
O=C(O)c1cc2ccccc2oc1=O | -16% | 24% | 4% | 7% | -2 | ?
CC[C@H]1C(=O)OC[C@H]1Cc1cncn1C | · | · | · | · | · | 10%[21.4 µM]
Cc1cccc(OCCn2c(=O)oc3ccc(C)cc32)c1 | 130% | 172% | -9% | 14% | 9 | ?
COc1ccc(/C=C2/C(=O)NC(=S)N(C3CC3)C2=O)cc1CN1C(=O)c2ccccc2C1=O | 25µM* | ? | 2.7µM* | 50µM* | -88* | 33%
S=c1[nH]nc(-c2ccco2)n1/N=C/c1cccs1 | 40µM* | -9% | -15% | -33% | 4 | -10%
O=c1c2ccccc2nc(-c2ccco2)n1-c1ccccn1 | -26% | 8% | -9% | 11% | 1 | -2%
Cc1[nH]n(-c2ccccc2)c(=O)c1C(c1cccc([N+](=O)[O-])c1O)c1c(C)[nH]n(-c2ccccc2)c1=O | 50µM* | ? | 8.4µM* | 32µM* | -10 | -2%
CCOc1cccc(OCCOCCN2CCCC2)c1 | 7.9µM* | ? | -3% | ? | 0 | 0%
COc1cc2c(cc1OC)[C@@H]1C(=O)c3ccc4oc(C(C)C)cc4c3OC1CO2 (stereo partly specified) | · | · | · | · | · | -19%
C[C@@]12C=CC(=O)C=C1CCC1C2CC[C@]2(C)C(=O)CCC12 (stereo partly specified) | · | · | · | · | · | 0%
COc1ccc(CCNCc2cccc(C(F)(F)F)c2)cc1OC | 45µM* | -7% | -8% | 50µM* | 0 | -5%
Cc1c(C)c2ccc(OCC(=O)N3CCN(Cc4ccccc4)CC3)cc2oc1=O | -11% | 28% | 3% | · | -4 | -11%
Cc1cc(-c2n[nH]c(=S)n2CC(C)C)cs1 | 5.6µM* | ? | -25% | -5% | -4 | 1%
C[C@](N)(CCP(=O)(O)O)C(=O)O | 4µM* | -15% | -9% | ? | 8 | ?
CCOC(=O)[C@]12Cc3ccccc3[C@H]1N(C(C)C)C(=O)c1cc(OC)ccc12 | · | · | 7.5µM* | · | -1 | ·
COc1cc(CN2CC=C(c3ccc(F)cc3)CC2)cc(OC)c1 | 6% | 49% | 8% | 2% | -5 | -12%
CN(C)c1ccc(C(O)P(=O)(OCc2ccccc2)c2ccc(N(C)C)cc2)cc1 (stereo unspecified) | 89µM* | ? | -17% | 40µM* | -4 | 2%
SMILES | JMJD2A Tudor | HP1b binding inh | PLK1 PBD block | BAZ2B inh | PI5P4Ka inh | KAT2A inh
CC(C)(C)c1cc([N+](=O)[O-])cc(C(C)(C)C)c1O | -21% | -12% | 27µM* | -9% | 1 | 3%
Cc1cc([C@@H]2CCCN2C)on1 | · | · | · | · | · | -3%
COc1ccc(CNCCc2ccc3c(c2)OCO3)cc1Br | 18µM* | -15% | -3% | 50µM* | -2 | -26%
COc1cc(/C=C2/C(=O)NC(=O)N(c3ccccc3)C2=O)ccc1O | -11% | 34% | 8.4µM* | -1% | -59* | 0%
CCOC(=O)c1cc(C)n(CCc2cnc[nH]2)c1C | ? | -15% | -11% | 56µM* | 0 | -3%
CC1CC(Cl)CCC1C(=O)OC(C)(C)C (stereo unspecified) | · | · | · | · | · | -3%
CCc1nnc(NS(=O)(=O)c2ccc(N=Cc3c(O)n(-c4ccc(Cl)cc4)c(=O)[nH]c3=O)cc2)s1 | 35µM* | -3% | 27µM* | -14% | ? | -2%
CCOP(=S)(OCC)Oc1cc(C)oc(=O)c1 | -24% | -11% | 30µM* | ? | -13 | ?
CC1=C(O)C(=O)C=C2C1=CC=C1[C@]2(C)CC[C@@]2(C)C3C[C@](C)(C(=O)O)CC[C@@]3(C)CC[C@@]12C (stereo partly specified) | · | · | · | · | · | 13µM*
COc1ccccc1N1C(=O)NC(=O)/C(=C\c2cnn(-c3ccccc3)c2)C1=O | ? | 60% | 3.4µM* | -26% | ? | -3%
Cn1c(O)c(C(c2ccccn2)c2c(O)n(C)c(=S)n(C)c2=O)c(=O)n(C)c1=S | 4µM* | 7% | -16% | 5µM* | 6 | -7%
